# Test results reported in the supplement of paper PMC11417369.
# The full ranking holds about 25,000 sequences; the median of “ln(normalized median fluorescence intensity)” is about 6.7, and the highest 2% start at about 10. The entries come from a sample that favours the highest values as a whole.
# Tested on: PfHDP1 homeodomain (GST-tagged)
# Assay: gcPBM binding intensity (ln(normalized median fluorescence intensity)); higher = stronger DNA binding
# Outline: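 After 1 h on an Agilent 4 × 180k array of primer-extended double-stranded 36-bp intergenic genomic probes and negative controls, bound GST-tagged P. falciparum DNA-binding domains were detected with Alexa488 anti-GST antibody and scanned at 488 nm. The domains had been expressed in E. coli, and binding took place in 1× PBS with 1% milk, 0.2 mg/ml BSA, 0.5% salmon testes DNA and 0.03% Triton X-100. Binding intensity is the highest Masliner-normalised natural-log median intensity across replicate spots of either probe orientation.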
row,Sequence,gcPBM binding intensity (ln)
1,GCTAAAAGTATATGCACACACATATATATGCACATA [CACACA_site1635],11
2,AAAAAAAAGTTAAGCACACACATGAATAAATAATAC [CACACA_site840],6.94
3,AAAAAAAAAAGACATGCATACGCTAATTTTTAGTTG [TGCATGCA_site300],5.98
4,ATATATACATATAAATGTACATAATTATTATGCACA [XGTACX_site1261],9.09
5,CCTTATACGATATTATGTACGCATATGTGCATTTTT [XGTACX_site1570],10.9
6,CTACTTAATATTTGTACACACATATTTAACCTACTA [CACACA_site5725],7.02
7,AGGATATAAAGTTGTGCATGTCAAGTGCACCGTATT [TGCATGCA_site451],10.2
8,AACTGTACAATTTTTGTGCACAATAATTATTAATAT [GTGCAC_site9462],11
9,ATATAAATATATTGCACACACAATTATTATTATTAT [CACACA_site7147],10.7
10,TTTTTTTCTTCTTTTCTCTTAAAAATATTGAATATT [CACACA_negctrl_site1762],6.28
11,TATTCTTACAAAAGTAGTACAATCATTCATATTTTT [XGTACX_site631],6.42
12,TAGTATTATTATTATGCACACAAAAATATTTATACA [CACACA_site9219],10.4
13,TTATTTACTTATTGCACACATATAAAATATATTTAT [CACACA_site3101],10.7
14,AAATATTTATAAATTGCACACAAATAATAACATTAT [CACACA_site8737],10.2
15,CATTATGTTGTAAATACACACATACATATACATACA [CACACA_site8143],6.76
16,TATATATATATGTGCACACATAATAAAAAAAAAAAT [CACACA_site3831],9.99
17,ATCATATTTATGTTGGTGCATTATGCATGGATTTTA [GTGCAC_site9795],10.8
18,AAAATTTAATATAATGCACACATAAAACAAAAACAA [CACACA_site8071],9.14
19,ATATAAATATAGTGTGCACACACATAATATATATAT [CACACA_site8713],10.7
20,TCCAATTCTTTATTTTGTACACATTATGTGCATATG [XGTACX_site6290],10.9
21,AAAAAAAATTATATATGTACTTATTAATCCTTTTAT [XGTACX_site1387],6.11
22,TTATGTTCATTATATGCACACATATATATAAATGTA [CACACA_site8947],9.74
23,AAAAAAATATATATATATATATATATATTATATATG [GTGCAC_negctrl_site654],6.87
24,TTTGATGGTACACGTACACACCTTGCAAATATTTTT [CACACA_site4645],7.13
25,GAATGTCTAATTTTGATGCACACTTTTGTGCAATTA [CACACA_site2902],11.1
26,ACGCTAATTATGTGCACACAAATTAAAGGTCTACAA [CACACA_site147],11.4
27,CAATGTTAATATAATACACACAATATGTATTTGTCT [CACACA_site1162],6.8
